The supplement of paper PMC11732987, “Enantioselective OTUD7B fragment discovery through chemoproteomics screening and high-throughput optimisation” (Communications Chemistry, 2025)

Assays:
Assay in all cases: log2 ratio of Biotin-Ahx-Ub-VS probe labelling (fragment/DMSO); higher = less target engagement (more negative = stronger competition), active = hit call of the paper (q ≤ 0.05, log2 ratio ≤ -1)
Conditions in all cases: compound concentration: 200 uM; treatment time: 3 h
USP19 = molecular target: T1, USP19 (UniProt O94966)
T1 sequence (whole entry): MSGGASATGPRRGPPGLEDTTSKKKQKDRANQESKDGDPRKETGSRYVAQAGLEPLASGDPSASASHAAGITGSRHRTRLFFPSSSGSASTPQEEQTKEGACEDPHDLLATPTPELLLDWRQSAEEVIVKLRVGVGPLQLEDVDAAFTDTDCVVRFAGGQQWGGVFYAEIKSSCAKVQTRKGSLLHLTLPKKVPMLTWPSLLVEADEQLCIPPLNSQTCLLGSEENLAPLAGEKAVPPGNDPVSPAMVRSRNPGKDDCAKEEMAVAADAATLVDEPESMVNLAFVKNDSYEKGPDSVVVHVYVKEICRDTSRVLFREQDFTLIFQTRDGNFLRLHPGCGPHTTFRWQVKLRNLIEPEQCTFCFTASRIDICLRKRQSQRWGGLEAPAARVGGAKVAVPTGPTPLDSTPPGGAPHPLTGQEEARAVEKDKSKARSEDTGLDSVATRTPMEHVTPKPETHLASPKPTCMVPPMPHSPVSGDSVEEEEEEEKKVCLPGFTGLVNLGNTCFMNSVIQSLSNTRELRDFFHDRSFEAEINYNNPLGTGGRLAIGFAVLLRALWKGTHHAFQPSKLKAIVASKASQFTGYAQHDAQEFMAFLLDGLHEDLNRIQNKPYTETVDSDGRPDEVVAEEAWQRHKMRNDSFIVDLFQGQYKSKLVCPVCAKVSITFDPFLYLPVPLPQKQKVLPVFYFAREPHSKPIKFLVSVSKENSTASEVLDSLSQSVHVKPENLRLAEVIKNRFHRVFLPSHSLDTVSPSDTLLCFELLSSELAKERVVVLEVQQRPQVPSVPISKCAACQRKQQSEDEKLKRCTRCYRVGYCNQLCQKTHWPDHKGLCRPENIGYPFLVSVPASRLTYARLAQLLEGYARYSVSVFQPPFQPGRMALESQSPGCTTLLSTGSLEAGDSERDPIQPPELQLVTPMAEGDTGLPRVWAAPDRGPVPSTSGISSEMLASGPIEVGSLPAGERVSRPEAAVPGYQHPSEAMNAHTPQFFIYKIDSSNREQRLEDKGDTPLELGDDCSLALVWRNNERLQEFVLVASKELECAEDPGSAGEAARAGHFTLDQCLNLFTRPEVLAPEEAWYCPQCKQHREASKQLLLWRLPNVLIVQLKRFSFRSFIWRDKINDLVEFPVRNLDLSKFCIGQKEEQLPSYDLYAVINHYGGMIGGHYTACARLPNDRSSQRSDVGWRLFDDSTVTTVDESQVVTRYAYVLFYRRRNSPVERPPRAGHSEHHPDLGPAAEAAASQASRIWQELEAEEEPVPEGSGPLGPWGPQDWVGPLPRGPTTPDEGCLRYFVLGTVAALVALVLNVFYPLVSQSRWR
In short: (§1)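 Using Biotin-Ahx-Ub-VS at 0.5 µM final for 1 h, DUBs were labelled in HEK293T lysate (495 µg per sample) that had first been treated in triplicate with fragment at 200 µM or vehicle for 3 h. NeutrAvidin enrichment, LysC and trypsin digestion and diaPASEF LC-MS/MS followed. Spectronaut label-free quantities were global-median-normalised. Values are average log2 fragment/vehicle ratios by unpaired t-test, using proteins with ≥2 unique peptides.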

USP22 = molecular target: T2, USP22 (UniProt Q9UPT9)
T2 sequence (whole entry): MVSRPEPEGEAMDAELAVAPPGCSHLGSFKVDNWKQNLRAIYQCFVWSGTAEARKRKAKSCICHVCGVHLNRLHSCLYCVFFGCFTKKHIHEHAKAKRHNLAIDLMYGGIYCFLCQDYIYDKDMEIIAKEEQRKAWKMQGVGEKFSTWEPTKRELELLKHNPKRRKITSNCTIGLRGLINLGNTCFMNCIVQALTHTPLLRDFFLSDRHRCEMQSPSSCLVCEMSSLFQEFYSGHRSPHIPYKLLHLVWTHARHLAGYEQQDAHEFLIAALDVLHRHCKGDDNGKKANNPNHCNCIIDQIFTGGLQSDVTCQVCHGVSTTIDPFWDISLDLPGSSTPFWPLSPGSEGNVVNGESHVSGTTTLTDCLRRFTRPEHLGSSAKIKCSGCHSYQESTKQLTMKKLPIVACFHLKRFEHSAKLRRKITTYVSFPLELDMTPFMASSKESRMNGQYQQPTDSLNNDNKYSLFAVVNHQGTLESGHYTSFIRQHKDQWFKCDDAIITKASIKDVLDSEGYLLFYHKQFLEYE
In short: as §1

USP24 = USP24 (UniProt Q9UPU5)
In short: as §1

USP25 = molecular target: T3, USP25 (UniProt Q9UHP3)
T3 sequence (whole entry): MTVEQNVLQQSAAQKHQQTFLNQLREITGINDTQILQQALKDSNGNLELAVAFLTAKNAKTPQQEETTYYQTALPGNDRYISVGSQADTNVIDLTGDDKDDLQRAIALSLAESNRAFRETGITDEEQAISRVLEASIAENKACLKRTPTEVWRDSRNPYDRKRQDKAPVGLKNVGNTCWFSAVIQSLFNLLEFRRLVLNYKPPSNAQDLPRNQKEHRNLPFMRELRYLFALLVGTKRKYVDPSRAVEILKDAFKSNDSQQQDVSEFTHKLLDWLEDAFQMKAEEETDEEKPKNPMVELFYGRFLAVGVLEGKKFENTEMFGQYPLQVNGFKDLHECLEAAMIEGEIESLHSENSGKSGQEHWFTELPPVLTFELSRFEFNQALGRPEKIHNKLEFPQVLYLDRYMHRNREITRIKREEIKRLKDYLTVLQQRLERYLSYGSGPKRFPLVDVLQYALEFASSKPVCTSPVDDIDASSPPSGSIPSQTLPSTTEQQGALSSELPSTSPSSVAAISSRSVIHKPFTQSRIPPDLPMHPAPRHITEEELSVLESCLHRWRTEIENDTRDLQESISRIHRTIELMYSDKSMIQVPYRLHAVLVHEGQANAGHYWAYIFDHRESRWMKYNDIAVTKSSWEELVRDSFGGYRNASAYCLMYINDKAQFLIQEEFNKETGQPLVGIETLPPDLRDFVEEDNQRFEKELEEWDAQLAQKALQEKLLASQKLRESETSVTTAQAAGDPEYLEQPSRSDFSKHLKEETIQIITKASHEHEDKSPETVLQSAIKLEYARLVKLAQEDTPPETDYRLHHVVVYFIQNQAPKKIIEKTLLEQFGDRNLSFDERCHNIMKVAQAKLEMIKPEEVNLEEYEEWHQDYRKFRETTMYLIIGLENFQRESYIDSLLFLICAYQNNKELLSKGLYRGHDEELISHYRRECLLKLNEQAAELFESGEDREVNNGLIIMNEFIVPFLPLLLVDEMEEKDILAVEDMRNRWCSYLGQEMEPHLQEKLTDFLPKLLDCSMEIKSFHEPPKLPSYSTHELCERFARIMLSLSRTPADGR
In short: as §1

USP28 = molecular target: T4, USP28 (UniProt Q96RU2)
T4 sequence (whole entry): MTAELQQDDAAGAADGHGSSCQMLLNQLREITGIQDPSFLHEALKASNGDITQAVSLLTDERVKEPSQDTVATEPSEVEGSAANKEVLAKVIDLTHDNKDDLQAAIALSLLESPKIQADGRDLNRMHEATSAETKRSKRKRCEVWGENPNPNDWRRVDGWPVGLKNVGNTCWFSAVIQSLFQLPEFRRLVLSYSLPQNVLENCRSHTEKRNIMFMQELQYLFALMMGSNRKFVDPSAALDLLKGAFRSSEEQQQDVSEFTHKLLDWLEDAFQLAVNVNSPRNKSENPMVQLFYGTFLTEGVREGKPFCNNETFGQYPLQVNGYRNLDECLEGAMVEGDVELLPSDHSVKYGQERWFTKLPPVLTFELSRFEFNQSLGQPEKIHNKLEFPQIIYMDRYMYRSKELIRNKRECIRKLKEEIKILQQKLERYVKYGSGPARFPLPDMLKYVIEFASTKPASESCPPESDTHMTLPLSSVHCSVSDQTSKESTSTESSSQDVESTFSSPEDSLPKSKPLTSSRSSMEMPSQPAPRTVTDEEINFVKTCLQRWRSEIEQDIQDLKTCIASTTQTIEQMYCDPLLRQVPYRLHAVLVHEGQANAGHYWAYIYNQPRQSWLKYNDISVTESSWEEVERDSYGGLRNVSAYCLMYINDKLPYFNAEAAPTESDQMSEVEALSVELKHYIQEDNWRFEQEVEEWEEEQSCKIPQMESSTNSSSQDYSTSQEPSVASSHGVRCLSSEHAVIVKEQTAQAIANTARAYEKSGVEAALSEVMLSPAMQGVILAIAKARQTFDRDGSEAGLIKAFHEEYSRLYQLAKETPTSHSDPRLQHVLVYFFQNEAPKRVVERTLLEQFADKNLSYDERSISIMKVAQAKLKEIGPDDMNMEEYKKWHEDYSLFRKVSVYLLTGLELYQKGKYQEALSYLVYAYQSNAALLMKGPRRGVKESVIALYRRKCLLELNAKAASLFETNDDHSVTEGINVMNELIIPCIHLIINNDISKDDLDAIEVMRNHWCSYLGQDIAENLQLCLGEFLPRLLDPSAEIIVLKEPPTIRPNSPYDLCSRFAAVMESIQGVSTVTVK
In short: as §1

Measured: log2 ratio of Biotin-Ahx-Ub-VS probe labelling

USP24, sequence (Q9UPU5 whole entry): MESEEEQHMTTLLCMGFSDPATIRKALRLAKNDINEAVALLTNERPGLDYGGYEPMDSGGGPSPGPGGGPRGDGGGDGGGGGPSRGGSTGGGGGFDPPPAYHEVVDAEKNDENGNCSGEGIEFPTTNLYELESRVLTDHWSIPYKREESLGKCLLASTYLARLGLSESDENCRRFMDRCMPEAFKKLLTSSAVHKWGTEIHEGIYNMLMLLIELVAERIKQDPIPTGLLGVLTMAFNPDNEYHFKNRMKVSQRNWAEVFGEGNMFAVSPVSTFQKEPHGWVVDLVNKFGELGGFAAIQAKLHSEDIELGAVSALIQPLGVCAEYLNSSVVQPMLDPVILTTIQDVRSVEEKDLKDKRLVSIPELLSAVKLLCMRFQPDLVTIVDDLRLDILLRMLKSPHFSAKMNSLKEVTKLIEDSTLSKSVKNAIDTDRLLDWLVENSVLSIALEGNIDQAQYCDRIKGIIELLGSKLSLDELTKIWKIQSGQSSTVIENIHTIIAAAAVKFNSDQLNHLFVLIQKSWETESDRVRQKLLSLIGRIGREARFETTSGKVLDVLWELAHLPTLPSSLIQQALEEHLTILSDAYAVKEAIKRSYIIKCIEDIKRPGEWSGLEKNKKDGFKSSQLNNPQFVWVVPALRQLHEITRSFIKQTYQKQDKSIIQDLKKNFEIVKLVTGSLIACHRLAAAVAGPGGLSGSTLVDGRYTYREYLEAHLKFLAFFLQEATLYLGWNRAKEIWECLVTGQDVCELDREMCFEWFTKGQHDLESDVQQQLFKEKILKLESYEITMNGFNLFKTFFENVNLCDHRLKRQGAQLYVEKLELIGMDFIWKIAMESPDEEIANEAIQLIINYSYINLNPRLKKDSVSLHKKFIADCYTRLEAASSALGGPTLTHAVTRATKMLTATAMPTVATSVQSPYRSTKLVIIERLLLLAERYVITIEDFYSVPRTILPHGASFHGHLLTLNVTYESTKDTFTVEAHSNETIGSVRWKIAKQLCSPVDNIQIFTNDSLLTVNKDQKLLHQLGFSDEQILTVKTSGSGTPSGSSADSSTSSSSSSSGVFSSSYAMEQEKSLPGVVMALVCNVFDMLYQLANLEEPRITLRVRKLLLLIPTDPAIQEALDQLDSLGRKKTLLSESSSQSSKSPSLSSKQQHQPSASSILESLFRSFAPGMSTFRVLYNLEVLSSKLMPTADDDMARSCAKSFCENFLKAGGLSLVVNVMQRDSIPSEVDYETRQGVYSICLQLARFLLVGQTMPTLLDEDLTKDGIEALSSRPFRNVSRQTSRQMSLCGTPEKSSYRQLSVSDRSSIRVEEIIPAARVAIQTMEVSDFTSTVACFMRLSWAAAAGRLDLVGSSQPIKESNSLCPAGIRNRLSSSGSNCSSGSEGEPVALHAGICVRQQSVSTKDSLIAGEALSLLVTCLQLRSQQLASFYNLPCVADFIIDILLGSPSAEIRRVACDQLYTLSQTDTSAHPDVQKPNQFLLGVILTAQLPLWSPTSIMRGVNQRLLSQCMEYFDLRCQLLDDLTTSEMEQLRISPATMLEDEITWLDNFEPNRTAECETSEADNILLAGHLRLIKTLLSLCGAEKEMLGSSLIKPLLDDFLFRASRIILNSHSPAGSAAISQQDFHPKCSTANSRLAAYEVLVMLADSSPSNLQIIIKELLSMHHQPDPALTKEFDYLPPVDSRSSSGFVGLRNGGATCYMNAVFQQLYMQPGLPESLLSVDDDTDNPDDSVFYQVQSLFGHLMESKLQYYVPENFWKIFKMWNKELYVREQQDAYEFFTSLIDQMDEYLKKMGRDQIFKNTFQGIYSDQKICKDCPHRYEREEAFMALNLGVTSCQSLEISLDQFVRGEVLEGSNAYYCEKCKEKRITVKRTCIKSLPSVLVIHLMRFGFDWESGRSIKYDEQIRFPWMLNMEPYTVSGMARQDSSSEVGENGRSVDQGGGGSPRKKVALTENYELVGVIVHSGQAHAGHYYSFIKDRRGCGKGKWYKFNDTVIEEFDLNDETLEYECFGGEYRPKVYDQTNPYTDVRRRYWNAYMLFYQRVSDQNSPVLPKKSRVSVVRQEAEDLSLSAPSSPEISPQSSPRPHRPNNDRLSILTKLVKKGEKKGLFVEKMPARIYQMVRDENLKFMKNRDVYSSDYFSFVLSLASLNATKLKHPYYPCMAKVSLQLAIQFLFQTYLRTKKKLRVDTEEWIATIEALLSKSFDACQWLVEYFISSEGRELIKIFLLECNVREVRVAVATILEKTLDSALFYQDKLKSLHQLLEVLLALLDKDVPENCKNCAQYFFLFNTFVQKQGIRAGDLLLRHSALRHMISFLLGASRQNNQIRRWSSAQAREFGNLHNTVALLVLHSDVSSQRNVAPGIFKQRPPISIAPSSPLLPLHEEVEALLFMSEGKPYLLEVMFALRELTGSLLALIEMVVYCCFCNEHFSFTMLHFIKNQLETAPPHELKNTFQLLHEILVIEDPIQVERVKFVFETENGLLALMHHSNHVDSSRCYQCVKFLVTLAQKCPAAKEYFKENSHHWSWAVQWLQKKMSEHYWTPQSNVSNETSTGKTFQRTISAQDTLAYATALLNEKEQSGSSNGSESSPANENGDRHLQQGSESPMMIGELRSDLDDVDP

CNC(=O)C1CCN(C(=O)CCl)CC1
inactive: USP19 -0.122 | USP22 0.206 | USP24 -0.198 | USP25 -0.123 | USP28 -0.243
